The text below walks through data of the supplement of paper PMC11577813, “Eurasian spruce bark beetle detects lanierone using a highly expressed specialist odorant receptor, present in several functional sensillum types” (BMC Biology, 2024).

In test [1] the test system is (+)-isopinocamphone A-neuron OSN class. The experiment in a line: net action potential response of A-neuron (blank-subtracted) (spikes/s (Hz)); higher = stronger excitation. To be noted: 10 µg on filter paper; neuron: A neuron (large spike amplitude). The essentials:
(§1)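 Spikes were counted in AutoSpike for the large-amplitude A-neuron or the small-amplitude B-neuron, using 0.5 s windows across 1–4 sensilla. Responses were reported as spikes/s after subtraction of the pre-stimulus count and of the blank, averaged across sensilla. The recordings came from one fixed antenna of live lab-reared adult Ips typographus via tungsten electrodes under a humidified, charcoal-filtered airstream of 1.8 L/min, with each compound given as 10 μg in paraffin oil on filter paper in a pipette, pulsed for 0.5 s at 0.3 L/min.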

For test [2], the system named is (+)-trans-4-thujanol A-neuron OSN class. The test is described as above. The settings on record: 10 µg on filter paper; neuron: A neuron (large spike amplitude). The essentials: as §1
For test [3], the system named is (5S,7S)-trans-conophthorin A-neuron OSN class. The test is described as above. The settings on record: 10 µg on filter paper; neuron: A neuron (large spike amplitude). The essentials:
as §1

Test [4] concerns myrcene A-neuron OSN class. Described as above. The settings on record: 10 µg on filter paper; neuron: A neuron (large spike amplitude). The essentials: as §1
The test system of test [5] is p-cymene A-neuron OSN class. Described as above. The settings on record: 10 µg on filter paper; neuron: A neuron (large spike amplitude). The essentials: as §1
The subject of test [6] is lanierone-responsive B-neuron OSN class (ItypOR36). Nature of the test: net action potential response of lanierone B-neuron (blank-subtracted) (spikes/s (Hz)); higher = stronger excitation. To be noted: 10 µg on filter paper, neuron: B neuron (small spike amplitude). The essentials: as §1
For test [7], the system named is ipsdienol A-neuron OSN class. The experiment in a line: net action potential response of A-neuron (blank-subtracted) (spikes/s (Hz)); higher = stronger excitation. The settings on record: 10 µg on filter paper; neuron: A neuron (large spike amplitude). The essentials:
as §1

Setting [8] is: co-localized A-neuron class: (4S)-cis-verbenol.
Where [9] appears, read: co-localized A-neuron class: (5S,7S)-trans-conophthorin.
[10] abbreviates: co-localized A-neuron class: (+)-isopinocamphone.
The mark [11] stands for this setting: co-localized A-neuron class: (+)-trans-4-thujanol.
Setting [12] is: co-localized A-neuron class: ipsdienol.
The mark [13] stands for this setting: co-localized A-neuron class: myrcene.
Where [14] appears, read: co-localized A-neuron class: p-cymene.

± gives the standard deviation of the averaged measurements.

With `C=CC(=C)CCC=C(C)C` [Myrcene], the “net action potential response” value in test [1] is -2 ± 2; in test [2] it was 0.5 ± 3; in test [3] it was 2 ± 10; in test [4] it was 128; in test [5], 3.33 ± 2.3; in test [6] (setting [8]) it was 7.33 ± 7.6. Also, the “net action potential response” value in test [6] (setting [9]) was 0 ± 6; in test [6] (setting [10]) it was 1.33 ± 9; in test [6] (setting [11]) it was 2.5 ± 6.6; in test [6] (setting [12]) it was 2.67 ± 4.2; in test [6] (setting [13]), -6; in test [6] (setting [14]), -2.67 ± 4.6.

Turning to `C[C@]12CCC[C@](C)(OC1)O2` (racemic) [(±)-Frontalin], the “net action potential response” value is 2 ± 5.3 in test [1]; 1 ± 3.5 in test [2]; 96 ± 57 in test [3]; -8 in test [4]; 1.33 ± 1.1 in test [5].

For the molecule `C[C@H]1C(=O)C[C@H]2C[C@@H]1C2(C)C` [(-)-Pinocamphone], the “net action potential response” value is 119 ± 57 in test [1]; -0.5 ± 1.9 in test [2]; 2 ± 2 in test [3]; -2.67 ± 1.1 in test [7]; 0 in test [4]; 3.33 ± 3.1 in test [5].

`CCCCCC(O)CC` (racemic) [(±)-3-Octanol]: the “net action potential response” value in test [1] came to 10 ± 10; in test [2], 57.5 ± 45; in test [3], 13 ± 10; in test [4] it was 6; in test [5] it was 3.33 ± 2.3.

Regarding `CC(C)CCO` [3-Methyl-1-butanol], the “net action potential response” value in test [1] is 2 ± 2; in test [2], 11 ± 11; in test [3], 3.33 ± 3.1; in test [4], -2; in test [5] it was 7.33 ± 6.1.

In the case of `C=CC(=C)CC(O)C=C(C)C` (racemic) [(±)-Ipsdienol], the “net action potential response” value in test [1] is -4.67 ± 1.1; in test [2], -1.5 ± 1.9; in test [3], -2.5 ± 1.9; in test [4] it was 40; in test [5], -1.33 ± 4.2; in test [6] (setting [8]) it was 2.67 ± 15. Further, the “net action potential response” value in test [6] (setting [9]) is -0.5 ± 3.4; in test [6] (setting [10]), -2.67 ± 4.2; in test [6] (setting [11]), 0 ± 1.6; in test [6] (setting [12]), -4.67 ± 10; in test [6] (setting [13]), -4; in test [6] (setting [14]), -0.667 ± 1.1.

Take `CCC/C=C\CO`: the “net action potential response” value in test [1] is 18 ± 19; in test [2], 25.5 ± 12; in test [3], -2 ± 6; in test [4] it was 2; in test [5] it was 0.

With `OCCc1ccccc1` [2-Phenylethanol], the “net action potential response” value in test [1] is 7.33 ± 3.1; in test [2], 3.5 ± 4.7; in test [3], 0 ± 1.6; in test [7], -2.67 ± 3.1; in test [4], 0; in test [5] it was 2.67 ± 3.1.

`C=CCc1ccc(OC)c(OC)c1` [Eugenol methyl ether]: the “net action potential response” value is -0.667 ± 5.8 in test [1]; 0 ± 1.6 in test [2]; 4 ± 2.3 in test [3]; 0 in test [4]; 4.67 ± 5 in test [5].

As to `C[C@@H]1C(=O)C[C@H]2C[C@@H]1C2(C)C` [(+)-Isopinocamphone], the “net action potential response” value in test [1] was 172 ± 28; in test [2], -2 ± 5.9; in test [3], 1.33 ± 1.1; in test [4], -4; in test [5], -3.33 ± 2.3; in test [6] (setting [8]) it was -0.667 ± 17. The “net action potential response” value in test [6] (setting [9]) is 1.33 ± 5; in test [6] (setting [10]) it was -5.33 ± 3.1; in test [6] (setting [11]) it was 1 ± 2.6; in test [6] (setting [12]), -2 ± 2; in test [6] (setting [13]) it was -2; in test [6] (setting [14]), -0.667 ± 3.1.
